Inconclusive results are not listed. Entries that show only a call come without a potency. The source made the active and inactive calls. Calls come from the whole dose curve; as a rule, active = well fitted cell-killing curve with a large enough effect; inconclusive = small, poorly fitted or top-dose-only effect, or effect the other way; inactive = no such curve, though single readings can be large or run the other way.
Potency is the fitted concentration of half-maximal effect.

The nature of the first experiment: Quantitative High-Throughput drug screen in 47 multiple myeloma cell lines against the NCATS MIPE library collection: PE2_PLB cell viability assay (AID 1919869). Note: nearly all actives have a fitted effect of over 35% in size. The note with it: PE2_PLB myeloma cells viability, ATP luminescence, 48 h; series mostly up to 45.8 µM. Summed up: (§1)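 Myeloma cells (500/well) treated with MIPE 4.0 compounds for 48 h at 37 °C, 5% CO2. Viability read as ATP via CellTiter-Glo luminescence after 5 min at RT; DMSO-only wells = 100%, media-only = 0% viability.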
On to `COC(=O)C1=CCCN(C)C1`, for which the Potency result was “inactive”.
The same measure, in the same setting: the value for `C[C@@H]1C[C@@H]([C@H](O)CC2CC(=O)NC(=O)C2)C(=O)[C@@H](C)C1` was 1.48 µM (active); that for `O=C(O)c1nn(Cc2ccc(Cl)cc2Cl)c2ccccc12` was “inactive”.
With `COc1ccc(C(=O)N2CCCC2=O)cc1`, the Potency entry was “inactive”.

Another experiment is described as follows: Quantitative High-Throughput drug screen in 47 multiple myeloma cell lines against the NCATS MIPE library collection: RPMI8226_ATCC cell viability assay (AID 1919871). Note: nearly all actives have a fitted effect of over 30% in size. The note with it: RPMI8226 myeloma viability, CellTiter-Glo ATP luminescence, 48 h; series mostly up to 45.8 µM. In short, it runs like this: as §1
For the molecule `C[C@@H]1C[C@@H]([C@H](O)CC2CC(=O)NC(=O)C2)C(=O)[C@@H](C)C1`, the Potency is 0.833 µM (active).
Same read-out and setting: the value for `O=C(O)c1nn(Cc2ccc(Cl)cc2Cl)c2ccccc12` was “inactive”.
On the same count and under the same terms, the value for `COc1ccc(C(=O)N2CCCC2=O)cc1` was 2.35 µM (active).

The next experiment is described as follows: Quantitative High-Throughput drug screen in 47 multiple myeloma cell lines against the NCATS MIPE library collection: KMS11_JCRBsus cell viability assay (AID 1919873). Note: nearly all actives have a fitted effect of over 50% in size. The settings on record: KMS11 myeloma viability, CellTiter-Glo ATP luminescence, 48 h; series mostly up to 45.8 µM. In short, it runs like this: as §1
(ATP-based viability assays read luminescence as a measure of living cells.)
For the molecule `COC(=O)C1=CCCN(C)C1`, the Potency result is “inactive”.
Consider `C[C@@H]1C[C@@H]([C@H](O)CC2CC(=O)NC(=O)C2)C(=O)[C@@H](C)C1`, for which the Potency is 0.187 µM (active).
On the same count and under the same terms, the value for `O=C(O)c1nn(Cc2ccc(Cl)cc2Cl)c2ccccc12` was “inactive”; that for `COc1ccc(C(=O)N2CCCC2=O)cc1` was 20.9 µM (active).
